Structures are written as SMILES. Where a structure was tested more than once in an assay, its records may differ in their call. The source made the active and inactive calls. Rule for the calls: active = hit-call score of the fitted dose curve at least 0.9, where 1 is the maximum; inactive = score below 0.9.

Read-out in test [1]: Macrophage colony-stimulating factor (MCSF), CSF1 (gene 1435)
Briefly: BSK_hDFCGF_MCSF: BioMAP Diversity Plus: hDFCGF Assay for Macrophage colony-stimulating factor (MCSF) Biomarker Activity (AID 2283060). Conditions: primary human foreskin fibroblasts; actives raise or lower the signal. Put shortly: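 Human foreskin primary fibroblasts were treated with test chemical for 24 h, and M-CSF was then measured by ELISA. Data were fitted bidirectionally against DMSO as the negative control and activity baseline.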

Test [2] is described as follows: BSK_hDFCGF_SRB: Viability Assessment in the BioMAP Diversity Plus: hDFCGF Assay (AID 2283061).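 Note: cells exposed to compound for 24 h before the read.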 Conditions: primary human foreskin fibroblasts. Put shortly:
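Human foreskin primary fibroblasts were treated with compound and assessed 24 h after dosing. Total protein was measured by sulforhodamine B staining (0.1% SRB after 10% TCA fixation, 560 nm read) as a cytotoxicity marker, with bidirectional fitting against DMSO baseline.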

Read-out in test [3]: TIMP metallopeptidase inhibitor 1 (TIMP1), TIMP1 (gene 7076)
Briefly: BSK_hDFCGF_TIMP1: BioMAP Diversity Plus: hDFCGF Assay for TIMP metallopeptidase inhibitor 1 (TIMP1) Biomarker Activity (AID 2283062). The conditions noted are these: primary human foreskin fibroblasts; actives raise or lower the signal. Put shortly:
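Primary human foreskin fibroblasts in the hDFCGF system were dosed with compound for 24 h, then TIMP-1 was measured by ELISA. Activity was fitted bidirectionally relative to DMSO control; parallel SRB staining assessed cytotoxicity.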

Read-out in test [4]: Monokine induced gamma interferon (MIG), CXCL9 (gene 4283)
Briefly: BSK_hDFCGF_MIG: BioMAP Diversity Plus: hDFCGF Assay for Monokine induced gamma interferon (MIG) Biomarker Activity (AID 2283063). The conditions noted are these: primary human foreskin fibroblasts; actives raise or lower the signal. Put shortly: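 ELISA read-out of MIG from primary human dermal fibroblasts 24 h post-dosing. Gain or loss of signal fitted bidirectionally, DMSO as baseline.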

Read-out in test [5]: Matrix Metallopeptidase 1 (MMP1), MMP1 (gene 4312)
Briefly: BSK_hDFCGF_MMP1: BioMAP Diversity Plus: hDFCGF Assay for Matrix Metallopeptidase 1 (MMP1) Biomarker Activity (AID 2283064). The conditions noted are these: primary human foreskin fibroblasts; actives raise or lower the signal. Put shortly: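 hDFCGF primary fibroblasts (human foreskin); chemical added; 24 h; MMP1 by ELISA; bidirectional fit vs DMSO.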

Read-out in test [6]: Vascular cell adhesion molecule 1 (VCAM1), VCAM1 (gene 7412)
Briefly: BSK_hDFCGF_VCAM1: BioMAP Diversity Plus: hDFCGF Assay for Vascular cell adhesion molecule 1 (VCAM1) Biomarker Activity (AID 2283065). The conditions noted are these: primary human foreskin fibroblasts; actives raise or lower the signal. Put shortly:
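Primary human foreskin fibroblasts (hDFCGF system) were dosed with chemical and VCAM-1 was measured by ELISA 24 h later. Bidirectional curve fitting used DMSO as negative control and activity baseline.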

Read-out in test [7]: Plasminogen activator inhibitor-1 (PAI1), SERPINE1 (gene 5054)
Briefly: BSK_hDFCGF_PAI1: BioMAP Diversity Plus: hDFCGF Assay for Plasminogen activator inhibitor-1 (PAI1) Biomarker Activity (AID 2283066). The conditions noted are these: primary human foreskin fibroblasts; actives raise or lower the signal. The essentials:
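Primary dermal fibroblasts (human foreskin), hDFCGF system; compound 24 h; PAI-1 by ELISA; bidirectional fit vs DMSO control.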

Read-out in test [8]: Intercellular Adhesion Molecule 1 (ICAM1), ICAM1 (gene 3383)
Briefly: BSK_KF3CT_ICAM1: BioMAP Diversity Plus: KF3CT Assay for Intercellular Adhesion Molecule 1 (ICAM1) Biomarker Activity (AID 2283067). The conditions noted are these: primary human keratinocytes with fibroblasts; actives raise or lower the signal. The essentials: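 Human keratinocyte plus foreskin fibroblast primary co-culture was exposed to chemical for 24 h. ICAM-1 was then quantified by ELISA, and the data were fit bidirectionally against DMSO as the negative control and baseline.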

Read-out in test [9]: Interferon-gamma inducible Protein 10 (IP10), CXCL10 (gene 3627)
Briefly: BSK_KF3CT_IP10: BioMAP Diversity Plus: KF3CT Assay for Interferon-gamma inducible Protein 10 (IP10) Biomarker Activity (AID 2283068). The conditions noted are these: primary human keratinocytes with fibroblasts; actives raise or lower the signal. The essentials:
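In a primary skin co-culture of keratinocytes and fibroblasts, IP-10 is quantified by ELISA at 24 h after dosing. SRB staining of parallel wells monitors overt toxicity. Curves are fitted both directions against DMSO.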

Test [10] in a line: BSK_KF3CT_SRB: Viability Assessment in the BioMAP Diversity Plus: KF3CT Assay (AID 2283069).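 Note: fitted for both signal gain and loss against DMSO baseline.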 The conditions noted are these: primary human keratinocytes with fibroblasts. The essentials:
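Keratinocytes co-cultured with foreskin fibroblasts (human primary); chemical added, 24 h; fix 10% TCA, stain 0.1% SRB, A560. Bidirectional fit vs DMSO.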

Read-out in test [11]: Interleukin-1 alpha (IL1a), IL1A (gene 3552)
Briefly: BSK_KF3CT_IL1a: BioMAP Diversity Plus: KF3CT Assay for Interleukin-1 alpha (IL1a) Biomarker Activity (AID 2283070). The conditions noted are these: primary human keratinocytes with fibroblasts; actives raise or lower the signal. The essentials: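 Chemicals were dosed onto co-cultured human keratinocytes and foreskin fibroblasts, IL-1a was quantified by ELISA at 24 h, and activity was fitted in both directions relative to DMSO controls.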

Read-out in test [12]: TIMP metallopeptidase inhibitor 2 (TIMP2), TIMP2 (gene 7077)
Briefly: BSK_KF3CT_TIMP2: BioMAP Diversity Plus: KF3CT Assay for TIMP metallopeptidase inhibitor 2 (TIMP2) Biomarker Activity (AID 2283071). Conditions: primary human keratinocytes with fibroblasts; actives raise or lower the signal. Put shortly: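 Cells: human keratinocytes co-cultured with foreskin fibroblasts. Treat with chemical, 24 h. Measure TIMP-2 by ELISA; fit curves bidirectionally vs DMSO baseline.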

Read-out in test [13]: C-C motif chemokine 2 (Homo sapiens) (UniProt P13500)
Briefly: BSK_KF3CT_MCP1: BioMAP Diversity Plus: KF3CT Assay for Monocyte Chemoattractant Protein 1 (MCP1/CCL2) Biomarker Activity (AID 2283073). The conditions noted are these: primary human keratinocytes with fibroblasts; actives raise or lower the signal. Put shortly: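 Human keratinocyte plus foreskin fibroblast primary co-culture exposed to chemical for 24 h. MCP-1 levels measured by ELISA. Bidirectional curve fitting relative to DMSO negative control as baseline.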

Read-out in test [14]: Matrix Metallopeptidase 9 (MMP9), MMP9 (gene 4318)
Briefly: BSK_KF3CT_MMP9: BioMAP Diversity Plus: KF3CT Assay for Matrix Metallopeptidase 9 (MMP9) Biomarker Activity (AID 2283074).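 For AC50: MMP9 protein level quantified by ELISA in the co-culture.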 The conditions noted are these: primary human keratinocytes with fibroblasts; actives raise or lower the signal. Put shortly:
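Human keratinocyte/foreskin fibroblast co-culture; compound added; 24 h; MMP-9 by ELISA; bidirectional fit vs DMSO baseline.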

Read-out in test [15]: urokinase plasminogen activator (uPA), PLAU (gene 5328)
Briefly: BSK_KF3CT_uPA: BioMAP Diversity Plus: KF3CT Assay for urokinase plasminogen activator (uPA) Biomarker Activity (AID 2283075). Conditions: primary human keratinocytes with fibroblasts; actives raise or lower the signal. The essentials:
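ELISA readout of uPA, analyzed for signal gain or loss relative to DMSO, from a human primary keratinocyte–foreskin fibroblast co-culture measured 24 h after chemical treatment.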

Read-out in a further test: CD40, CD40 (gene 958)
Briefly: BSK_LPS_CD40: BioMAP Diversity Plus: LPS Assay for CD40 Biomarker Activity (AID 2283076). Conditions: primary human HUVEC with PBMC; actives raise or lower the signal. Put shortly: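 Primary human umbilical vein endothelial cells co-cultured with peripheral blood mononuclear cells, LPS-stimulated, were dosed with chemical and read 24 h later. CD40 levels were measured by ELISA and fitted bidirectionally against DMSO as negative control and baseline.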

Read-out in test [16]: E-selectin (Homo sapiens) (UniProt P16581)
Briefly: BSK_LPS_Eselectin: BioMAP Diversity Plus: LPS Assay for Eselectin Biomarker Activity (AID 2283077). The conditions noted are these: primary human HUVEC with PBMC; actives raise or lower the signal. Put shortly: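 Human umbilical vein endothelial cells co-cultured with peripheral blood mononuclear cells under LPS stimulation; E-selectin measured by ELISA 24 h after chemical dosing. Activity fitted bidirectionally against DMSO as negative control and baseline.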

Read-out in test [17]: Interleukin-8 (IL8), CXCL8 (gene 3576)
Briefly: BSK_LPS_IL8: BioMAP Diversity Plus: LPS Assay for Interleukin-8 (IL8) Biomarker Activity (AID 2283078). Conditions: primary human HUVEC with PBMC; actives raise or lower the signal. Put shortly: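 Human umbilical vein endothelial cells co-cultured with PBMC were stimulated with LPS; IL-8 levels were measured by ELISA 24 h after chemical dosing. Activity was fitted bidirectionally against DMSO as negative control and baseline.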

The nature of test [18]: BSK_LPS_SRB: Viability Assessment in the BioMAP Diversity Plus: LPS Assay (AID 2283079).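 Note: total protein by sulforhodamine B absorbance as a cytotoxicity measure; measured one day after compound addition; fitted in both directions against DMSO so loss or gain of signal counts.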 The conditions noted are these: primary human HUVEC with PBMC. The essentials: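 Human umbilical vein endothelial cells co-cultured with PBMC (LPS system) were dosed for 24 h. Total protein was stained with 0.1% sulforhodamine B after 10% TCA fixation, read at 560 nm, and fitted bidirectionally against DMSO baseline.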

Read-out in test [19]: Interleukin-1 alpha (IL1a), IL1A (gene 3552)
Briefly: BSK_LPS_IL1a: BioMAP Diversity Plus: LPS Assay for Interleukin-1 alpha (IL1a) Biomarker Activity (AID 2283080). The conditions noted are these: primary human HUVEC with PBMC; actives raise or lower the signal. The essentials: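 Human umbilical vein endothelial cells co-cultured with peripheral blood mononuclear cells were LPS-stimulated and exposed to test chemicals for 24 h. IL-1 alpha was quantified by ELISA, with bidirectional curve fitting against DMSO as the negative control and baseline.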

Sequence of E-selectin (Homo sapiens) (P16581 whole entry, looked up): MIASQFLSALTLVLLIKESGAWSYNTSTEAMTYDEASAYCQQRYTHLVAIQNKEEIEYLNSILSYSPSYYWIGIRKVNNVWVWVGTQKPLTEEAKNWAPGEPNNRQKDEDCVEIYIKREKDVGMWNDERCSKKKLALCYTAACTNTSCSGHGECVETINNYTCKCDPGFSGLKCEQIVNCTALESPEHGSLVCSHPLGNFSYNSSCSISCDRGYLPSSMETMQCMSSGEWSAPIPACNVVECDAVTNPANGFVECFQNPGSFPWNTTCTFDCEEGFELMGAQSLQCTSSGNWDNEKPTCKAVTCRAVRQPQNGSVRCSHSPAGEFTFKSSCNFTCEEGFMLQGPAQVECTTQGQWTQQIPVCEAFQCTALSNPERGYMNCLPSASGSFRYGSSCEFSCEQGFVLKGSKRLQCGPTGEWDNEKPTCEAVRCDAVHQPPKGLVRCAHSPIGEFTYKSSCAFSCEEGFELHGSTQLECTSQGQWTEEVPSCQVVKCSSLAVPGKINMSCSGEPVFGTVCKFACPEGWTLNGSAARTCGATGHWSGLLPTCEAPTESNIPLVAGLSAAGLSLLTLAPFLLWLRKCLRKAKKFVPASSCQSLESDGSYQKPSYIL

For the compound `FC(F)(F)C(F)(F)C(F)(F)N(C(F)(F)C(F)(F)C(F)(F)F)C(F)(F)C(F)(F)C(F)(F)F`, the outcome in test [1], in test [2], in [3], in test [4], in test [5] and in [6] was inactive. Further, the result in test [7], in [8], in test [9], in [10], in test [11] and in test [12] was inactive. Also, the outcome was “inactive” in test [13]; “inactive” in [14]; “inactive” in test [15]; “inactive” with CD40, CD40 (gene 958); “inactive” in test [16]; “inactive” in test [17]. Further, the result in test [18] was inactive.

For orientation: AC50 means the concentration at which the activity in the assay is half-maximal. Take `C=CC(F)(F)C(F)(F)C(F)(F)C(F)(F)C(F)(F)C(F)(F)C(F)(F)C(F)(F)C=C`: the result in [1], in test [2], in test [3], in test [4], in [5] and in test [6] was inactive. Further, the result in test [7], in test [8], in test [9], in [10], in test [11] and in [12] was inactive. The outcome in [13] was “inactive”; in test [14] it was “inactive”; in test [15], “inactive”; in the test with CD40, CD40 (gene 958), “inactive”; in test [16] it was “inactive”; in test [17], “inactive”. In addition, the result in [18] and in test [19] was inactive. The concentration at half-maximal activity (AC50) in test [2] is 3.33 µM (active).

`C#C[C@]1(O)CC[C@H]2[C@@H]3CCc4cc(OC)ccc4[C@H]3CC[C@@]21C`: the outcome in [1], in test [2], in [3], in [4], in test [5] and in test [6] was inactive. The result in test [8], in test [9], in [10], in test [13], in test [16] and in test [17] was inactive. Moreover, the outcome in [18] was inactive. The half-maximal activity concentration (AC50) in test [7] is 0.016 µM (active); in test [11], 3.97 µM (active); in test [12], 5.41 µM (active); in test [14], 7.71 µM (active); in test [15] it was 9.89 µM (active); in the test with CD40, CD40 (gene 958) it was 20 µM (active).

For `C=C(C)C(=O)OCC(F)(F)C(F)(F)C(F)(F)C(F)(F)C(F)(F)C(F)(F)C(F)(F)F`, the result in [1], in test [2], in test [3], in test [4], in test [5] and in [6] was inactive. For the same compound, the outcome in [7], in test [8], in test [9], in [10], in test [11] and in [12] was inactive. The outcome in test [13] is “inactive”; in [15], “inactive”; with CD40, CD40 (gene 958) it was “inactive”; in [16] it was “inactive”; in [17], “inactive”; in test [18], “inactive”. The AC50 was 1.4 µM (active) in test [2] and 0.0306 µM (active) in test [16].

Take `Cc1ccc(S(=O)(=O)OCC(F)(F)C(F)(F)C(F)(F)C(F)(F)C(F)(F)C(F)F)cc1`: the result in [1], in test [2], in test [3], in test [4], in [5] and in test [6] was inactive. The result in [7], in test [8], in test [9], in test [10], in test [11] and in test [12] was inactive. Also, the outcome in test [13] was “inactive”; in test [14], “inactive”; in test [15], “inactive”; in the test with CD40, CD40 (gene 958), “inactive”; in [16], “inactive”; in test [17], “inactive”. For the same compound, the result in [18] was inactive. Moreover, the half-maximal activity concentration (AC50) is 10.8 µM (active) in test [14] and 30 µM (active) with CD40, CD40 (gene 958).

(Values after PubChem BioAssay (EPA / NIEHS).)
